Assay results reported in PubChem BioAssay AID1159580 (chemical genetic matrix, 2015).
In all, about 5,500 compounds went through this assay and about 2,000 (36%) were called active. Another 18% or so got no clear call; they are omitted. Cut-off read from the data, not from the text of the source: active = normalized growth mostly below about 0.91 (no sharp cut-off); inconclusive = no clear call, values can overlap the other calls; inactive = mostly above about 0.92. Some of the results follow.

Experiment: chemical genetic growth profiling, strain panel (AID 1159580);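 note: tested at 20 µM; growth read once vehicle control cultures reached saturation at 30 °C; 1 = growth at the plate median or of vehicle wells; lower values mean less growth of the strain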
Details: S. cerevisiae deletion strains, growth OD

Measured: normalized growth

COc1c(Cl)ccc(Cl)c1C(=O)O
inactive: locus YAL013W, strain DEP1, hits give low values 1.01 | locus YAL021C, strain ccr4, hits give low values 0.972 | locus YAL026C, strain drs2, hits give low values 0.988 | locus YAL030W, strain snc1, hits give low values 0.984 | locus YBL061C, strain skt5, hits give low values 0.977 | locus YBR009C, strain hhf1, hits give low values 0.988 | locus YBR021W, strain FUR4, hits give low values 1.02 | locus YBR023C, strain chs3, hits give low values 0.995 | locus YBR171W, strain sec66, hits give low values 0.977 | locus YBR229C, strain ROT2, hits give low values 0.999 | locus YBR231C, strain swc5, hits give low values 0.968 | locus YBR279W, strain paf1, hits give low values 0.982 | locus YCL011C, strain gbp2, hits give low values 0.981 | locus YCL016C, strain dcc1, hits give low values 0.986 | locus YCL029C, strain bik1, hits give low values 1.02 | locus YCL061C, strain MRC1, hits give low values 0.985 | locus YCL069W, strain vba3, hits give low values 0.984 | locus YCR088W, strain abp1, hits give low values 0.978 | locus YDL005C, strain med2, hits give low values 0.975 | locus YDL035C, strain GPR1, hits give low values 1.02 | locus YDL040C, strain nat1, hits give low values 0.977 | locus YDL074C, strain BRE1, hits give low values 1.04 | locus YDL101C, strain DUN1, hits give low values 1.01 | locus YDL134C, strain PPH21, hits give low values 1.01 | locus YDL185W, strain tfp1, hits give low values 1.02 | locus YDL192W, strain arf1, hits give low values 1.02 | locus YDR001C, strain nth1, hits give low values 0.985 | locus YDR069C, strain doa4, hits give low values 0.976 | locus YDR101C, strain arx1, hits give low values 1.01 | locus YDR137W, strain rgp1, hits give low values 1.01 | locus YDR150W, strain NUM1, hits give low values 1 | locus YDR159W, strain sac3, hits give low values 0.972 | locus YDR162C, strain NBP2, hits give low values 1.01 | locus YDR195W, strain ref2 0.919 | locus YDR297W, strain sur2, hits give low values 0.993 | locus YDR318W, strain mcm21, hits give low values 1.02 | locus YDR334W, strain swr1, hits give low values 0.979 | locus YDR335W, strain msn5, hits give low values 0.985 | locus YDR388W, hits give low values 1.01 | locus YDR392W, strain spt3, hits give low values 0.999 | locus YDR502C, strain sam2, hits give low values 1.01 | locus YEL003W, strain gim4, hits give low values 0.985 | locus YEL037C, strain rad23, hits give low values 0.985 | locus YEL061C, strain CIN8 (second series), hits give low values 0.973 | locus YEL061C, strain CIN8, hits give low values 0.997 | locus YER015W, strain faa2, hits give low values 0.981 | locus YER016W, strain bim1, hits give low values 0.985 | locus YER110C, hits give low values 1.02 | locus YER111C, strain swi4, hits give low values 0.96 | locus YER155C, strain BEM2 (second series), hits give low values 0.982 | locus YER155C, strain BEM2, hits give low values 1.01 | locus YER167W, strain BCK2, hits give low values 1.02 | locus YFR010W, strain ubp6, hits give low values 0.983 | locus YGL078C, strain dbp3, hits give low values 1.01 | locus YGL086W, strain mad1, hits give low values 1.01 | locus YGL167C, strain pmr1, hits give low values 0.984 | locus YGL173C, strain kem1, hits give low values 0.982 | locus YGL227W, strain vid30, hits give low values 0.97 | locus YGL240W, strain doc1, hits give low values 0.961 | locus YGL248W, strain PDE1, hits give low values 1.01 | locus YGL253W, strain hxk2, hits give low values 0.993 | locus YGR078C, strain PAC10, hits give low values 1.01 | locus YGR135W, strain pre9, hits give low values 1.02 | locus YGR229C, strain SMI1, hits give low values 1.04 | locus YGR252W, strain gcn5, hits give low values 1.02 | locus YHR013C, strain ard1, hits give low values 0.957 | locus YHR027C, strain rpn1, hits give low values 0.995 | locus YHR030C, strain SLT2, hits give low values 1.01 | locus YHR079C, strain IRE1 (second series), hits give low values 1.01 | locus YHR094C, strain hxt1, hits give low values 1.01 | locus YHR129C, strain ARP1, hits give low values 1.01 | locus YHR142W, strain chs7, hits give low values 0.979 | locus YHR200W, strain rpn10, hits give low values 1 | locus YIL066C, strain RNR3, hits give low values 1.04 | locus YIL073C, strain SPO22, hits give low values 1.09 | locus YIL125W, strain kgd1, hits give low values 1.01 | locus YIR030C, strain dcg1, hits give low values 1.01 | locus YJL092W, strain hpr5, hits give low values 0.987 | locus YJL095W, strain BCK1 (second series), hits give low values 0.99 | locus YJL095W, strain BCK1, hits give low values 1.02 | locus YJL115W, strain asf1, hits give low values 0.976 | locus YJL129C, strain trk1, hits give low values 0.976 | locus YJL134W, strain LCB3, hits give low values 1.01 | locus YJL154C, strain vps35, hits give low values 0.992 | locus YJL164C, strain tpk1, hits give low values 0.987 | locus YJL166W, strain qcr8, hits give low values 0.997 | locus YJL168C, strain set2, hits give low values 1.01 | locus YJL187C, strain SWE1 (second series), hits give low values 1.01 | locus YJL187C, strain SWE1, hits give low values 0.99
